# Assay outcomes as filed in PubChem BioAssay.
# A selection: hits, their analogues and other compounds. The true share with any hit is near 7.5%.
# FBPA Giardia inh = blocks Giardia fructose-bisphosphate aldolase activity | A8B2U2 | purified Giardia FBPA | Potency, µM (top dose mostly 59.6 µM), without a hit: top-dose activity, negative = inhibition, most hits filed as inhibitors | 290,000 tested, 0.71% active; note: potency is the fitted concentration of half-maximal effect; nearly all actives have a fitted effect of over 55% in size
# Target sequence (A8B2U2 whole entry, looked up): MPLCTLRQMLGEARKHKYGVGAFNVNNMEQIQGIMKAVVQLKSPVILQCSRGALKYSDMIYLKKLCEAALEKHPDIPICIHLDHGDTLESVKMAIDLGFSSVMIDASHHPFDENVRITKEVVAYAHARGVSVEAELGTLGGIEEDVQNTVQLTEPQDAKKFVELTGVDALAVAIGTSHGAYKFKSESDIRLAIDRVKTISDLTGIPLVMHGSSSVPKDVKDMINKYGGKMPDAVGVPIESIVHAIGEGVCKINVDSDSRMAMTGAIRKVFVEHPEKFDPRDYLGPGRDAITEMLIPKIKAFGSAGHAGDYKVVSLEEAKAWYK
#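 40 nM FBPA preincubated 10 min at RT with compound (up to 57.5 uM final), then substrate plus GAPDH/TPI/NAD/arsenate coupling and diaphorase/resazurin added. Fluorescence read after 20 min at RT, 525/598 nm.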
# HCMV inh = human cytomegalovirus inhibition; activity change, negative = inhibition, % at 57.5 µM; 410,000 tested, 4.5% active; HFF cells, HCMV-luciferase reporter, 72 h; active compounds read low; in the data active = activity change below about -60%; inconclusive = no clear call, values can overlap the other calls; inactive = above about -39%
#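 Human foreskin fibroblasts infected with luciferase-reporter HCMV at MOI 1 PFU/cell, compounds at two doses. Luciferase measured 72 h post infection; normalized to buffer-only basal and Salinomycin (10uM) controls.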
# Vaccinia Venus = inhibitors of vaccinia virus (Venus reporter); Vaccinia virus Venus reporter expression, fluorescence; Potency, µM (highest dose often 36.5 µM), for inactives: top-dose activity change, negative = inhibition, most hits filed as inhibitors; 330,000 tested, 0.46% active; AID 720580; calls by dose curve; tested in A549 cells; note: potency is the fitted concentration of half-maximal effect; nearly all actives have a fitted effect of over 30% in size
# FMDV antiviral = blocks foot and mouth disease virus | 410,000 tested, 1.2% active | Potency, µM (titrated, usually from 57.9 µM), inactives show top-dose activity change, negative = inhibition, hits mostly inhibitors | FMDV antiviral cell-based qHTS; calls by dose curve; tested in HEK293T cells; note: read-out not given here; potency is the fitted concentration of half-maximal effect; nearly all actives have a fitted effect of over 45% in size
# HCV inhibitor = HCV inhibition; Huh7.5.1 HCVcc-Cre infection, luciferase reporter, 44 h; Potency, µM (highest dose often 41.8 µM), for the others: at the top dose activity change, negative = inhibition, actives largely listed as inhibitors; AID 651820; 340,000 tested, 3.4% active; note: potency is the fitted concentration of half-maximal effect
#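 After 44 h co-culture of compound, cells and HCVcc-Cre (~0.5 moi), substrate is added for 15 min at room temperature and luciferase measured over 15 sec. Cells were seeded at 1,000/well and pre-cultured 4 h.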
# Vaccinia mCherry = vaccinia inhibition (mCherry reporter); Vaccinia virus mCherry reporter infection, fluorescence; AID 720579; 310,000 tested, 0.63% active; Potency, µM (doses to about 36.5 µM), without a hit: at the highest dose activity change, negative = inhibition, usual class: inhibitors; calls by dose curve; tested in A549 cells; note: potency is the fitted concentration of half-maximal effect; nearly all actives have a fitted effect of over 35% in size
# * hit, by the source's call; i = inactive; ? = inconclusive; nt = no result shown; [ ] = another dose, or the depositor's remark. Unless noted, calls come from the whole dose curve; as a rule, active = well fitted curve in the direction sought with a large enough effect; inconclusive = small, poorly fitted or top-dose-only effect, or another doubt; inactive = no such curve, though single readings can be large; an effect the other way counts as inactive or inconclusive. % is set by controls: 0 for no effect and ±100 for the full control effect.
SMILES,FBPA Giardia inh,HCMV inh,Vaccinia Venus,FMDV antiviral,HCV inhibitor,Vaccinia mCherry
Cc1cccc2c1c1ccc3c(c1n2C)C(=O)C=CC3=O,?,3,?,14µM*,-18%,-30%
COc1cc(NC(=O)c2cc([N+](=O)[O-])ccc2NC(=O)CNC2CCCCC2C)cc(OC)c1 (stereo not given),4%,-3,-12%,-24%,6.3µM*,-23%
CC(C)(CC(=O)NCc1ccc(Cl)cc1Cl)CC1=NS(=O)(=O)c2ccccc2N1,nt,-89*,-12%,?,nt,9%
CC(CC(C#N)(c1ccccc1)c1ccccc1)N(C)C (stereo not given),nt,12,-11%,-23%,2%,-3%
CCCn1c(=O)c(C(=O)NCCc2ccc(OC)cc2)c(O)c2ccccc21,-8%,7,nt,-9%,13µM*,nt
CCCCCc1cc(O)c2c(C)cc(=O)oc2c1,7%,-105*,nt,0%,11µM*,nt
Nc1nonc1-n1nnc(C(=O)N/N=C/c2cccc(Cl)c2Cl)c1CN1CCCC1,-9%,-61*,-3%,-2%,?,i
CCOC(=O)CSC1=NC(=O)/C(=C\c2ccc(Cl)cc2)S1,15%,-94*,nt,18µM*,?,nt
CC(=O)Nc1ccc(S(=O)(=O)Nc2nc3ccccc3nc2-n2ccc(=NC(=O)c3ccc(F)cc3)cc2)cc1,3%,28,-22%,-5%,33%,1%
COc1ccc(NC(=O)C2Cc3c(-c4ccncc4)ccnc3O2)cc1OC (stereo not given),nt,-5,-15%,-18%,nt,8%
COc1ccc(OC)c(CNC(=O)c2ccc(Sc3ccc(Cl)cc3)c(NC(C)=O)c2)c1,nt,-27,-16%,0%,nt,i
Cc1cc(C)n(CC(=O)NNC(=O)c2ccc(OC(F)(F)F)cc2)n1,nt,-13,0%,8%,6%,i
Cc1cc(C(=O)CSc2nc(N)cc(N)n2)c(C)n1CC1CCCO1 (stereo not given),nt,-25,5%,-1%,-24%,i
NC(=O)C1=C[C@H](C2CCCCC2)C[C@H](OCc2ccc(CO)cc2)O1,-15%,119,-2%,20%,8%,i
COc1ccc(NC(=O)C2Cc3c(-c4ccc(Cl)cc4)ccnc3O2)cn1 (stereo not given),nt,-82*,-23%,?,nt,-4%
Cn1c(=O)c2[nH]c(CCCCCCCc3nc4ccccc4[nH]3)nc2n(C)c1=O,nt,-67*,-22%,16µM*,8.9µM*,?
CN1/C(=C/c2cccc[n+]2C)Sc2ccccc21,8%,-97*,nt,?,?,nt
COc1cc2[nH]c(C(=O)N3CC(C)OC(C)C3)cc2c(OC)c1OC (stereo not given),-8%,117,-4%,-28%,8%,i
O=C(NCCNc1ccc(Cl)cc1[N+](=O)[O-])c1ccccc1F,-4%,-39,nt,14%,-10%,nt
O=C(Cn1ccn(-c2cccc(Cl)c2)c(=O)c1=O)NCCc1ccccc1,nt,-20,-2%,4%,nt,-2%
Cc1ccc(C)c(-c2csc(N/N=C/c3ccco3)n2)c1,-12%,?,4%,-9%,13µM*,?
Cc1ccc(OCCC(=O)N(Cc2ccccc2)c2c(N)n(Cc3ccccc3)c(=O)[nH]c2=O)cc1,nt,-81*,-21%,-24%,11µM*,-7%
CCC1=NN(C(=O)c2ccc(C)cc2)C(O)(c2ccc(Br)cc2)C1 (stereo not given),10%,66,-8%,3%,11%,-14%
COCCN1CCN(C(=O)C2CCC(=O)N(Cc3ccccc3OC)C2)CC1 (stereo not given),nt,63,-8%,0%,-5%,-7%
CCN(C(=O)CCS(=O)(=O)c1cccc2nonc12)c1ccc(F)cc1,13%,-10,-3%,76%,-3%,i
CCOc1cc(C)c(S(=O)(=O)Nc2ccc(F)cc2)cc1C,-12%,-62*,nt,22%,?,nt
Fc1ccc(-n2cc(-c3ccccc3)c3c(NN4CCOCC4)ncnc32)cc1,7%,?,-19%,0%,?,?
CCc1ccc(/C=C2\SC(=S)N(CCCC(=O)N3CCN(C)CC3)C2=O)cc1,nt,-101*,28µM*,15%,nt,?
Cc1cc2oc(=O)cc(CN3CCN(Cc4ccccc4)CC3)c2cc1O,12%,-9,nt,-19%,11µM*,nt
